Data on 8 compounds can be found in PubChem BioAssay (NCI).

Compounds without any hit were thinned out: in the full panel of roughly 83,000, 20% have a hit.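 Method: cells in 96-well plates; compound added at one concentration; 48 h incubation; percent growth measured; values under 10 scored active.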 A number with no mark means an inactive call. The source made the active and inactive calls.

Among the test systems are NCI-H23 lung; NCI-H226 lung; NCI-H322M lung; HOP-62 NSCLC; NCI-H460 lung; HOP-92 NSCLC; NCI-H522 lung; 786-0 renal; COLO 205 colon; DU-145 prostate; K-562 leukemia; MALME-3M melanoma; MDA-MB-231 breast; RXF 393 renal; SF-268 CNS; SF-295 CNS; SF-539 CNS; UACC-257 melanoma; M14 melanoma; A549/ATCC NSCLC.
What all share (test): NCI-60 one-dose screen, 48 h (100 = growth as untreated, 0 = no growth, -100 = all killed)
Conditions in all cases: 10 µM unless noted

In the case of `O=C(N/N=C/[C@@H](O)[C@H](O)[C@H](O)CO)c1ccc(NC(=O)c2cccnc2)cc1`, the growth is 107% in the experiment on NCI-H23 lung; 99.9% in the experiment with NCI-H226 lung; 104% in the experiment on NCI-H322M lung; 102% with HOP-62 NSCLC; 108% in the experiment on NCI-H460 lung; 103% in the experiment on HOP-92 NSCLC. The growth in the experiment with NCI-H522 lung was 99.3%; in the experiment with 786-0 renal, 106%; in the experiment with COLO 205 colon it was 107%; with DU-145 prostate, 112%; with K-562 leukemia it was 103%; with MALME-3M melanoma it was 110%. Also, the growth in the experiment with MDA-MB-231 breast is 102%; with RXF 393 renal, 109%; with SF-268 CNS, 98.5%; in the experiment with SF-295 CNS, 101%; with SF-539 CNS, 103%; in the experiment on UACC-257 melanoma, 100%. Further, the growth in the experiment on M14 melanoma is 106%.
For `Cc1cccc(NCc2cn(-c3ccc(C(=O)O)cc3)nc2-c2ccc(C(=O)O)cc2)n1`, the growth in the experiment on NCI-H23 lung was 110%; in the experiment on NCI-H226 lung, 99.8%; in the experiment with NCI-H322M lung, 105%; in the experiment on HOP-62 NSCLC, 104%; with NCI-H460 lung, 104%; in the experiment on HOP-92 NSCLC it was 105%. Also, the growth in the experiment on NCI-H522 lung was 95.8%; in the experiment with 786-0 renal, 102%; in the experiment with COLO 205 colon, 111%; in the experiment on DU-145 prostate, 103%; in the experiment on K-562 leukemia it was 96.8%; with MALME-3M melanoma, 96.5%. Besides, the growth in the experiment with MDA-MB-231 breast was 95.2%; with RXF 393 renal, 115%; in the experiment with SF-268 CNS, 96.2%; in the experiment on SF-295 CNS, 102%; in the experiment with SF-539 CNS, 98.5%; with UACC-257 melanoma it was 109%. Besides, the growth with M14 melanoma is 110%.
Take `COc1ccc(-c2nc(NCCO)[nH]c(=O)c2C#N)cc1`: the growth in the experiment with NCI-H23 lung is 95.1%; with NCI-H226 lung it was 99.9%; in the experiment on NCI-H322M lung, 95.8%; in the experiment on HOP-62 NSCLC it was 86.3%; with NCI-H460 lung it was 112%; with HOP-92 NSCLC it was 98.5%. Also, the growth in the experiment on NCI-H522 lung was 88.5%; in the experiment with A549/ATCC NSCLC it was 98.5%; with 786-0 renal, 101%; in the experiment on DU-145 prostate, 101%; in the experiment with K-562 leukemia, 97.1%; in the experiment on MALME-3M melanoma, 101%. Also, the growth in the experiment on RXF 393 renal is 117%; in the experiment on SF-268 CNS, 99.2%; with SF-295 CNS, 97.1%; with SF-539 CNS, 104%; with UACC-257 melanoma it was 112%; in the experiment with M14 melanoma it was 99.9%.
Consider `CCCCCCn1c(-c2ccc(C(=O)O/N=C(\N)c3ccc(OC)cc3)cc2)nc(-c2ccccc2)c1-c1ccccc1`, for which the growth with NCI-H23 lung was -63.9% (active); with NCI-H226 lung, 62.6%; in the experiment with NCI-H322M lung, 69.4%; in the experiment with HOP-62 NSCLC, 26.4%; in the experiment on NCI-H460 lung, -10.3% (active); in the experiment on HOP-92 NSCLC it was -63% (active). Further, the growth in the experiment on NCI-H522 lung is -59% (active); with 786-0 renal it was -66.8% (active); in the experiment with COLO 205 colon it was -14% (active); with DU-145 prostate, -73.6% (active); with K-562 leukemia, -35.3% (active); in the experiment with MALME-3M melanoma it was -18.2% (active). The growth in the experiment with MDA-MB-231 breast is -24% (active); with RXF 393 renal, -59.6% (active); in the experiment with SF-268 CNS it was 3.04% (active); in the experiment on SF-295 CNS, 1.78% (active); with SF-539 CNS, -84.1% (active); in the experiment on UACC-257 melanoma, 48.3%. In addition, the growth in the experiment on M14 melanoma is 40.9%.
In the case of `CCCCNc1nc(NN2C(=O)c3cccc4cccc(c34)C2=O)nc(-n2cnc3ccccc32)n1`, the growth in the experiment with NCI-H23 lung was 88.7%; in the experiment on NCI-H226 lung it was 54.9%; in the experiment with NCI-H322M lung, 92.7%; in the experiment on HOP-62 NSCLC, 97.4%; in the experiment with NCI-H460 lung, 102%; with HOP-92 NSCLC, 60.3%. Further, the growth was 89.5% with NCI-H522 lung; 97.7% in the experiment with 786-0 renal; 98.6% with DU-145 prostate; 34% in the experiment on K-562 leukemia; 105% with MALME-3M melanoma; 87.8% with MDA-MB-231 breast. Further, the growth is 74.8% in the experiment on RXF 393 renal; 89.9% in the experiment on SF-268 CNS; 88.9% in the experiment with SF-295 CNS; 75.9% in the experiment with SF-539 CNS; 99% in the experiment on UACC-257 melanoma; 103% with M14 melanoma.
Take `Brc1c[n+](Cc2ccc3ccccc3c2)cn1Cc1ccc2ccccc2c1`: the growth in the experiment on NCI-H23 lung is 9.7% (active); in the experiment on NCI-H226 lung, 34.4%; in the experiment on NCI-H322M lung, 73.8%; with HOP-62 NSCLC, 48%; with NCI-H460 lung, 20.1%; with HOP-92 NSCLC it was -24% (active). The growth was 13.3% in the experiment with NCI-H522 lung; 44.3% in the experiment with 786-0 renal; -49.6% (active) with COLO 205 colon; 38.5% in the experiment on DU-145 prostate; 10.5% in the experiment with K-562 leukemia; -4.88% (active) with MALME-3M melanoma. Besides, the growth was 8.23% (active) with MDA-MB-231 breast; 21.6% with RXF 393 renal; 14.5% with SF-268 CNS; 49.6% with SF-295 CNS; 40.1% in the experiment on SF-539 CNS; -35.4% (active) in the experiment with UACC-257 melanoma. Moreover, the growth with M14 melanoma was 1.8% (active).
Regarding `COc1ccc(-c2nc3sc(-c4ccc(Cl)cc4)cn3n2)cc1`, the growth is 58.5% with NCI-H23 lung; 50.1% with NCI-H226 lung; 17.8% with NCI-H322M lung; 39.6% with HOP-62 NSCLC; -39.3% (active) with NCI-H460 lung; 21.5% in the experiment on HOP-92 NSCLC. Further, the growth in the experiment with NCI-H522 lung is 61%; in the experiment with 786-0 renal, -75.8% (active); in the experiment on COLO 205 colon, 52.5%; in the experiment on DU-145 prostate it was 80.7%; in the experiment with K-562 leukemia it was 61.5%; in the experiment on MALME-3M melanoma it was 50.8%. Moreover, the growth in the experiment on MDA-MB-231 breast was 13.3%; with RXF 393 renal, 59%; in the experiment on SF-268 CNS, 65.1%; in the experiment on SF-295 CNS, 24.2%; in the experiment on SF-539 CNS, 15.4%; in the experiment on UACC-257 melanoma, 84.6%. Further, the growth in the experiment with M14 melanoma is 91.1%.
In the case of `Cc1ccc(/C=C(\C#N)n2nc3cccc(F)c3n2)cc1`, the growth is 83.7% with NCI-H23 lung; 92.9% in the experiment with NCI-H226 lung; 93.9% in the experiment on HOP-62 NSCLC; 96.3% with NCI-H460 lung; 55.7% in the experiment with HOP-92 NSCLC; 74.9% in the experiment on NCI-H522 lung. In addition, the growth in the experiment with A549/ATCC NSCLC is 97.7%; in the experiment on 786-0 renal, 83.7%; in the experiment on COLO 205 colon, 122%; in the experiment with DU-145 prostate it was 97.8%; in the experiment on K-562 leukemia, 80.5%; with MALME-3M melanoma, 93%. Further, the growth is 98.3% with MDA-MB-231 breast; 89.7% in the experiment on RXF 393 renal; 93.4% in the experiment with SF-268 CNS; 92.8% in the experiment on SF-295 CNS; 92.6% with SF-539 CNS; 97.7% with UACC-257 melanoma. Moreover, the growth in the experiment on M14 melanoma is 98.2%.
